From PubChem BioAssay (NCATS) come the findings set out here.

Test [1] deals with Glucocorticoid receptor (Homo sapiens) (UniProt P04150). The test is described as follows: GR-GFP Redistribution (AID 450;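 active means compounds whose dose series gives a full or clear partial fitted curve of increased nuclear translocation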; further: potency means the concentration at half of the fitted maximal effect). Particulars: U2OS GR-GFP nuclear translocation, laser cytometry, 2 h.
Test [2] shares this target. The test is described as follows: GR-EFC Redistribution (AID 451; calls by dose curve; further: potency means the concentration at half of the fitted maximal effect). The conditions noted are these: CHO-K1 GR-EFC translocation, beta-gal luminescence, 2 h. The method, boiled down:
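CHO-K1 cells stably expressing nuclear-localized β-gal enzyme acceptor and GR fused C-terminally to the enzyme donor fragment; ligand-driven nuclear translocation restores β-gal by complementation. Compounds titrated up to 46 uM final, 2 h at 37 °C; luminescence read.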

For test [3], the target named is Mitogen-activated protein kinase 10 (Mus musculus) (UniProt Q61831). The experiment in a line: JNK3 AlphaScreen Assay (AID 530; active means well fitted curve in either direction with a large enough effect, not every such curve was filed as active;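 further: kinase came from lysate of stimulated human HepG2 cells; signal reports phosphorylation of biotinylated GST-cJun 1-79 at Ser73 with 10 µM ATP; on the % scale 0 is the no-effect control and ±100 the full control effect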). The method, boiled down:
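Biotinylated GST-cJun(1-79) served as substrate for JNK3 in HepG2 lysates stimulated with IL-1beta and TNF-alpha. ATP was 10 uM final, pH 7.6. Ser73 phosphorylation was quantified by AlphaScreen (680 nm excitation).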
On the technique in general: Bead proximity is the source of the signal in Alpha formats.

Test [4] addresses 3',5'-cyclic-AMP phosphodiesterase 4B (Homo sapiens) (UniProt Q07343). The test is described as follows: qHTS Assay for Inhibitors of PDE-IV (AID 607; active means well fitted activation curve with a large enough effect in the main read-out, with a control signal flat, not every such curve was filed as active; further: % of control where 0% means no effect). The method, boiled down:
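HEK293 ACTOne cells with CNG channel (1000/well), endogenous PDE4; membrane potential dye, compounds up to 22.9 uM final. Fluorescence Ex 535/Em 590; RO 20-1724 (100 uM final) as reference.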
Background: qHTS replaces the single test concentration by a dilution series.

Test [5] can be described thus: qHTS Assay for Lipid Storage Modulators (AID 1519; calls by dose curve). Particulars: Drosophila S3 cells, BODIPY lipid droplet/cell ratio, laser cytometry, cells loaded with oleic acid; for activity change, negative = inhibition: at 57.5 µM (top of the series). The method, boiled down:
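Cells seeded at 5,000 per well were treated with compounds over a concentration series and loaded with oleic acid (400 uM, as added). Lipid droplet fluorescence (488 nm excitation, 500-530 nm channel) was read by laser-scanning cytometry and normalized to 20 uM Triacsin C.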

The target of test [6] is DNA dC->dU-editing enzyme APOBEC-3G (Homo sapiens) (UniProt Q9HC16). The test is described as follows: qHTS for inhibitors of Vif-A3G interactions: Validation (AID 588379). Further: potency means the concentration at half of the fitted maximal effect. On activity change, negative = inhibition: 0% is about no effect. A digest of the protocol:
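Yellow fluorescence (Ex 488, Em 500-530) of Vif-coexpressing HeLa A3G-eYFP cells, scanned by Acumen cytometer, reports blocked A3G degradation. Cells plated at 700/well overnight at 37 deg C before compound addition, then a further overnight compound incubation at 37 deg C.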

For test [7], the system named is Zika virus NS2B-NS3 protease. The test is described as follows: Primary screen GU AMC qHTS for Zika virus inhibitors (AID 1347154).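 Further: 0% = no-inhibitor control and -100% = no-enzyme control; nearly all actives have a fitted effect of over 70% in size.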 A digest of the protocol: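 Unlinked Zika NS2B hydrophilic domain/NS3 protease domain noncovalent complex (25 nM final) in 10 mM Tris-HCl pH 8.0, 0.01% Tween 20, with AMC peptide substrate. Fluorescence (ex 340, em 450 nm) change over 15 min, room temperature; percent inhibition fitted to 4-parameter Hill equation.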

The nature of test [8]: Primary qHTS for small molecule stabilizers of the endoplasmic reticulum resident proteome: Secreted ER Calcium Modulated Protein (SERCaMP) assay (AID 1508630). Further: on the % scale 0 is the no-effect control and ±100 the full control effect. The method, boiled down: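 The SH-SY5Y reporter protocol was run at 3 concentrations up to 38.3 uM (primary) or 11 concentrations (follow-up): 16 h compound, 100 nM thapsigargin for 4 h, then extracellular luciferase luminescence.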

Test [9] concerns the target Ubiquitin carboxyl-terminal hydrolase 1 (Homo sapiens) (UniProt O94782). The experiment in a line: Inhibitors of USP1/UAF1: Pilot qHTS (AID 504865).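 Further: rhodamine fluorescence freed from ubiquitin-rhodamine substrate followed over time; top concentration of the series differs between compounds; on the % scale 0 is the no-effect control and ±100 the full control effect; nearly all actives have a fitted effect of over 35% in size.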 The method, boiled down: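 Deubiquitinase activity followed as kinetic rhodamine fluorescence release from 150 nM Ub-Rho. 1 nM USP1/UAF1 with compound, after 15 min room-temperature preincubation, in HEPES pH 7.8 buffer containing TCEP, EDTA, BSA and Tween-20.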

Test [10] can be described thus: AP1 Signaling Pathway (AID 357; active means well fitted curve in either direction with a large enough effect, not every such curve was filed as active;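 further: ME-180 reporter cells stimulated with EGF at its EC50 level; on the % scale 0 is the no-effect control and ±100 the full control effect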). The method, boiled down:
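Titration-series screen for positive or negative modulators of EC50 EGF-induced signaling in ME-180 cells carrying an AP-1-driven beta-lactamase reporter. After 5 hours at 37 degrees Celsius, CCF4 460nm/530nm emission ratio gave %Activity; AC50 values derived.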

The target of test [11] is Cytochrome P450 1A2 (Homo sapiens) (UniProt P05177). The test is described as follows: p450-cyp1a2 (AID 410; calls by dose curve; further: potency means the concentration at half of the fitted maximal effect;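 on activity change, negative = inhibition: -100% = full effect of reference inhibitor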). The method, boiled down: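 Read-out is luminescence from luciferin produced by CYP1A2 demethylation of Luciferin-ME (100uM, at Km). Detection reagent stopped the 60 min NADPH-dependent reaction; signals were normalized to 57 uM furafylline.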
Cytochrome P450 1A2 (Homo sapiens), sequence (P05177 whole entry, looked up): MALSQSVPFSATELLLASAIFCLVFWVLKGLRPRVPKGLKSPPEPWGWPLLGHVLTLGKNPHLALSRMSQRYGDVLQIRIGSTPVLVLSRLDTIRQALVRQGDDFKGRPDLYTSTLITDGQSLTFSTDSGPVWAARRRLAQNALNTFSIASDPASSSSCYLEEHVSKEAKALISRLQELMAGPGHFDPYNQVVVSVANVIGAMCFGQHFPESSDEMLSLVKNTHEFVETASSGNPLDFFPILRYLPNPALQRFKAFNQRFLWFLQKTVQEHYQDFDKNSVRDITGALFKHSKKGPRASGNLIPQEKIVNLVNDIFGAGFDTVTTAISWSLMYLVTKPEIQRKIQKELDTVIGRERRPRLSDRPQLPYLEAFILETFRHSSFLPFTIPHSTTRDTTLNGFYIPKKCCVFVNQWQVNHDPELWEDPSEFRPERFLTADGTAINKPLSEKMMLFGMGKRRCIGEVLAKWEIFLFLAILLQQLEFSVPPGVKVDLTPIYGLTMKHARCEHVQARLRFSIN
Test [12] in a line: NFAT Signaling Pathway (AID 444; active means well fitted curve in either direction with a large enough effect, not every such curve was filed as active;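 further: carbachol stimulus at about its EC50 of 1 µM final; on the % scale 0 is the no-effect control and ±100 the full control effect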). Particulars: Jurkat NFAT-bla M1, carbachol, beta-lactamase ratio, 5 h. A digest of the protocol:
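Jurkat cells carrying an NFAT-driven β-lactamase reporter and co-transfected muscarinic M1 receptor were treated with compound plus carbachol (1 uM final, an EC50 level) for 5 h at 37 °C. CCF4 loading followed for 1 h at RT; 460/530 nm ratio gave %activity.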

Test [13] is described as follows: Stat Signaling Pathway (AID 446; active means well fitted curve in either direction with a large enough effect, not every such curve was filed as active). The method, boiled down:
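Normalization used AC90 stimulation (300 pM IL-6) and AC90 inhibition (125 nM pan-JAK inhibitor at 40 pM IL-6). The underlying signal is SIE-driven beta-lactamase in ME-180 cells after 5 h IL-6 exposure with compound.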

Test [14] addresses Guanine nucleotide-binding protein G(i) subunit alpha-1 (Homo sapiens) (UniProt P63096). The experiment in a line: qHTS Assay for Inhibitors of RGS12 GoLoco Motif Activity (Green Fluorophore) (AID 879).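 Further: 0% = labeled peptide with Gαi1 and full inhibition = labeled peptide alone without protein; negative values mean loss of peptide binding seen as reduced polarization.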 A digest of the protocol: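 A drop in FITC polarization marked displacement of the FITC-tagged RGS12 GoLoco peptide (10 nM) from Gαi1 (50 nM). Compounds were incubated 10 min at room temperature in Tris pH 7.5 buffer containing 150 mM NaCl, 0.1 mM GDP and 0.05% NP40; unlabeled peptide titration served as control.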

The target of test [15] is Cytochrome P450 3A4 (Homo sapiens) (UniProt P08684). The experiment in a line: qHTS Assay for Inhibitors and Substrates of Cytochrome P450 3A4 (AID 884). Further: on the % scale 0 is the no-effect control and ±100 the full control effect; nearly all actives have a fitted effect of over 50% in size. The method, boiled down: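 Luminescent readout of luciferin produced by CYP3A4 (20 nM) dealkylation of Luciferin-PPXE, 25 uM (its KM). NADPH-driven reaction ran 60 min at RT after 10 min compound preincubation; data scaled to 57 uM ketoconazole as 100% inhibition.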
Cytochrome P450 3A4 (Homo sapiens), sequence (P08684 whole entry, looked up): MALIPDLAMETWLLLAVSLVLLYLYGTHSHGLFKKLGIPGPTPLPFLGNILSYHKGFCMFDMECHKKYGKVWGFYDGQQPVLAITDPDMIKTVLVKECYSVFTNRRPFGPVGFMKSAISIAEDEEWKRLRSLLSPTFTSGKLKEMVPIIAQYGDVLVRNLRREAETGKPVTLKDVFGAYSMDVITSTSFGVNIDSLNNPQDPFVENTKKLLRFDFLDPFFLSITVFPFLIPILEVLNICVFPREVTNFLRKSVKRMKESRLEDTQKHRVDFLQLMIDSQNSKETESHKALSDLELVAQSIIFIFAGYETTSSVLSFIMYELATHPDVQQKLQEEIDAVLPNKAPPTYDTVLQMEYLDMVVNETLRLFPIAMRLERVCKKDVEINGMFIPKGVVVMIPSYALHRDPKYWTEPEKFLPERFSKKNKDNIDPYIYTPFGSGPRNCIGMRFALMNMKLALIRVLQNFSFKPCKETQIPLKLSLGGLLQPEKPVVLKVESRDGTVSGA

The target in test [16] is Cytochrome P450 2D6 (Homo sapiens) (UniProt P10635). The test is described as follows: qHTS Assay for Inhibitors and Substrates of Cytochrome P450 2D6 (AID 891).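 Further: luciferin methyl ether substrate demethylated by CYP2D6 with NADPH regeneration; on the % scale 0 is the no-effect control and ±100 the full control effect; nearly all actives have a fitted effect of over 60% in size.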 A digest of the protocol: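 Luminescent read-out of luciferin formed by 5 nM human CYP2D6 demethylating 30 uM Luciferin-ME EGE (Km level) over 60 min at room temperature after NADPH regeneration addition. Data normalized to full inhibition by 1.43 uM quinidine.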
Cytochrome P450 2D6 (Homo sapiens), sequence (P10635 whole entry, looked up): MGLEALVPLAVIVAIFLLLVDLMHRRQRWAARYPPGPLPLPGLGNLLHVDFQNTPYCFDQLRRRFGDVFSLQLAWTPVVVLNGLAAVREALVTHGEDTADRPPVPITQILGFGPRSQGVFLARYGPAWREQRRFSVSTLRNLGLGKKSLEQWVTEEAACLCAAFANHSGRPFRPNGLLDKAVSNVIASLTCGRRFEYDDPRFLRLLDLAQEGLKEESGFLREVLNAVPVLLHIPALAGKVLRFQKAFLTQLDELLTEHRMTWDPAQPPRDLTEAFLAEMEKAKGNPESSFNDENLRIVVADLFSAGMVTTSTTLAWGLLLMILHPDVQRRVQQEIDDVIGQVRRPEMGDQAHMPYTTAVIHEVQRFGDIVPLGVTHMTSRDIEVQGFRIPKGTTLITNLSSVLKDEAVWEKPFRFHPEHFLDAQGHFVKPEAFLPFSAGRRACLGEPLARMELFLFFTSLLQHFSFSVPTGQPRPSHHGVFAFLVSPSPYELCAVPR

For test [17], the target named is Pyruvate kinase (Leishmania mexicana) (UniProt Q27686). The experiment in a line: qHTS Validation Assay for Inhibitors of Leishmania Mexicana Pyruvate Kinase (AID 945).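 Further: 0% = DMSO only neutral control wells.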 The method, boiled down:
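LmPYK E451W 0.2 nM; 0.5 mM PEP, 0.1 mM ADP, 7 mM MgCl2, 50 mM KCl, imidazole pH 7.2, 0.01% Tween 20, 0.05% BSA; 1 h RT; PKLight luminescence; DMSO-normalized.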

Test [18] concerns the target Alpha-galactosidase (Coffea arabica) (UniProt Q42656). The test is described as follows: Counterscreen for Glucocerebrosidase Inhibitors: qHTS Assay for Coffee Bean alpha-Galactosidase at pH 4.5 (AID 957).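 Further: plate controls were enzyme alone for no effect and no enzyme for full effect.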 The method, boiled down: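 Quantitative HTS of compounds (0.7 nM to 77 uM) against coffee bean alpha-galactosidase at pH 4.5, measuring 4-methylumbelliferone fluorescence released from 80 uM substrate.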

The target of test [19] is Alpha-galactosidase A (Homo sapiens) (UniProt P06280). The test is described as follows: Counterscreen for Glucocerebrosidase Inhibitors: qHTS Assay for Human alpha-Galactosidase at pH 4.5 (AID 992). Further: 0% is about no effect. A digest of the protocol:
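Steps: enzyme (2 nM final), then compound across 0.7 nM to 77 uM, then 80 uM fluorogenic galactopyranoside substrate; incubate 20 min at room temperature; quench at pH 10; measure fluorescence at 365/440 nm.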
A general note: The purpose of a counterscreen is to sort out artefacts and off-target activity.

Test [20] deals with Cytochrome P450 3A4 (Homo sapiens) (UniProt P08684). The test is described as follows: qHTS Assay for Activators of Cytochrome P450 3A4 (AID 885). Further: nearly all actives have a fitted effect of over 65% in size. The method, boiled down:
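Human CYP3A4 dealkylates Luciferin-PPXE to luciferin, which luciferase detection converts to light. Substrate was at its KM (25uM), buffer 200mM KPO4, reaction 60 min at RT.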

[21] abbreviates: measured here: cell count channel max response.
The mark [22] stands for this setting: measured here: lipid channel max response.

“And” between values parts separate entries of the source, which are not always exact repeats. Equal values may be shown once. Inconclusive results are not listed. The source made the active and inactive calls. Unless noted, the call rests on the fitted dose curve; in most records, active means well fitted curve in the direction sought with a large enough effect; inconclusive means small, poorly fitted or top-dose-only effect, or another doubt; inactive means no such curve, though single readings can be large; an effect the other way counts as inactive or inconclusive.

Ubiquitin carboxyl-terminal hydrolase 1 (Homo sapiens), sequence (O94782 whole entry, looked up): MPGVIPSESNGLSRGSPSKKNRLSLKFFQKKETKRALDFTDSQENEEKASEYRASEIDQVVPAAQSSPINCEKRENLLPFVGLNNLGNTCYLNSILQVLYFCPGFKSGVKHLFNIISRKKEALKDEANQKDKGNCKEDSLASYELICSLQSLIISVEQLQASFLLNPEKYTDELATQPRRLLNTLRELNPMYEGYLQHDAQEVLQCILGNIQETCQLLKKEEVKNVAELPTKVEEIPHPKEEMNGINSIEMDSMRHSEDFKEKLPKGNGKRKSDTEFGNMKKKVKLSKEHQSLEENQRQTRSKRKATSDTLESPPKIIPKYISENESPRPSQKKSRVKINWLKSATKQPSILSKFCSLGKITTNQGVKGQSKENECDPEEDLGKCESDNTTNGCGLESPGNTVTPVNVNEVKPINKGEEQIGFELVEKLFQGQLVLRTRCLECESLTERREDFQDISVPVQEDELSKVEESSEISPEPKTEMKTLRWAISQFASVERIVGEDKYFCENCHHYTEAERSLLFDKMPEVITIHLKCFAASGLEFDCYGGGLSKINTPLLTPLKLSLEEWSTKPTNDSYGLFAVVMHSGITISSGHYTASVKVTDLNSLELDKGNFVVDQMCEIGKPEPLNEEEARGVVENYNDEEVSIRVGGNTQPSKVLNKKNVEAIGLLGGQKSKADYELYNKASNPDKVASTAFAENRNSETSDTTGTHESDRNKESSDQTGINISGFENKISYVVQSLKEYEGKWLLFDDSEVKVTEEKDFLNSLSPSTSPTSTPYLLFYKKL
3',5'-cyclic-AMP phosphodiesterase 4B (Homo sapiens), sequence (Q07343 whole entry, looked up): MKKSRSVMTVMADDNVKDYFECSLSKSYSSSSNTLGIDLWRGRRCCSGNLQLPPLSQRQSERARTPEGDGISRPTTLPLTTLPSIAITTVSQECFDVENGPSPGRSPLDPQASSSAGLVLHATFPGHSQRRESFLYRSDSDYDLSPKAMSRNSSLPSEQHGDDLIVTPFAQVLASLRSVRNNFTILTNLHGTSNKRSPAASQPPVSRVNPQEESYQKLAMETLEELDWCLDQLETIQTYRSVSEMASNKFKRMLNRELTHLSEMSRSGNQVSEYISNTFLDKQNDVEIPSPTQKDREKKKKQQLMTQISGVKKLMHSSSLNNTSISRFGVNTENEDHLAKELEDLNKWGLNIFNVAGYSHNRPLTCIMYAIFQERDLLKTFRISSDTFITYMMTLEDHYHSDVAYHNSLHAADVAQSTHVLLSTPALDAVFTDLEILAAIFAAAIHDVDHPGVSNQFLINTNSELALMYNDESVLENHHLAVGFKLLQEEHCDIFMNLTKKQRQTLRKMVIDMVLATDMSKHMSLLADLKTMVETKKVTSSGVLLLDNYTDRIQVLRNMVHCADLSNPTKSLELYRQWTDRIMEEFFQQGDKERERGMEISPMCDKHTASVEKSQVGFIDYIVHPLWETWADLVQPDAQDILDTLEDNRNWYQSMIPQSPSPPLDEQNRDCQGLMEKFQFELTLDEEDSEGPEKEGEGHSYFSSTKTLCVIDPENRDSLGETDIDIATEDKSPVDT
Glucocorticoid receptor (Homo sapiens), sequence (P04150 whole entry, looked up): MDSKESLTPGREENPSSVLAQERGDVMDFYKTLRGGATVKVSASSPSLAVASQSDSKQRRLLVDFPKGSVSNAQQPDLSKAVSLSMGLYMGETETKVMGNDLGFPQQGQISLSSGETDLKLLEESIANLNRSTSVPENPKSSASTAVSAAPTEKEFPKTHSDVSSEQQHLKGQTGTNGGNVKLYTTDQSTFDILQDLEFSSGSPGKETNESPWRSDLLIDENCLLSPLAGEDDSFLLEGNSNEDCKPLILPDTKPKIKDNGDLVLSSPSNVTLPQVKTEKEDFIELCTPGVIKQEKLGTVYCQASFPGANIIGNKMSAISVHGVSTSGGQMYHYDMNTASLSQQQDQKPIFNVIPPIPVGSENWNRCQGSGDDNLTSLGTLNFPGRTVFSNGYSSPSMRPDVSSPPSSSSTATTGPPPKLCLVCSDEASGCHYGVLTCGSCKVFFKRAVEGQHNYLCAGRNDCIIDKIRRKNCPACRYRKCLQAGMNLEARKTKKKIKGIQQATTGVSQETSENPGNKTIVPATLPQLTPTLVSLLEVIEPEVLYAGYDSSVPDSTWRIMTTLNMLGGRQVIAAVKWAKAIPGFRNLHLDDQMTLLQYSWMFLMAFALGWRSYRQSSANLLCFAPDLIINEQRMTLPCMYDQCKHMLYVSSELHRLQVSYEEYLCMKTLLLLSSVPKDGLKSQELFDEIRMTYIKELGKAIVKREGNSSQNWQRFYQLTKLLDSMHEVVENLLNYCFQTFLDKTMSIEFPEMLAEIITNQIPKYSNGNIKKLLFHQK
DNA dC->dU-editing enzyme APOBEC-3G (Homo sapiens), sequence (Q9HC16 whole entry, looked up): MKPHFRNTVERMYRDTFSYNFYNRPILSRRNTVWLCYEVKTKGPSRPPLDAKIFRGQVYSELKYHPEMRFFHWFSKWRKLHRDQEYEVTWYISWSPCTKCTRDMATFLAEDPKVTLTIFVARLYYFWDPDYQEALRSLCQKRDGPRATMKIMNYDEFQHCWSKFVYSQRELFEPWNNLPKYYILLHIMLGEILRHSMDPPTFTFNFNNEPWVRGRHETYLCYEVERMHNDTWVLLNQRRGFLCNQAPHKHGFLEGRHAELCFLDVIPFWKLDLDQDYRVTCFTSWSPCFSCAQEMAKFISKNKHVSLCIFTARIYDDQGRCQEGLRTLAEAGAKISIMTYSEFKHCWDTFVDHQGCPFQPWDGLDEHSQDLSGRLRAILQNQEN
Alpha-galactosidase A (Homo sapiens), sequence (P06280 whole entry, looked up): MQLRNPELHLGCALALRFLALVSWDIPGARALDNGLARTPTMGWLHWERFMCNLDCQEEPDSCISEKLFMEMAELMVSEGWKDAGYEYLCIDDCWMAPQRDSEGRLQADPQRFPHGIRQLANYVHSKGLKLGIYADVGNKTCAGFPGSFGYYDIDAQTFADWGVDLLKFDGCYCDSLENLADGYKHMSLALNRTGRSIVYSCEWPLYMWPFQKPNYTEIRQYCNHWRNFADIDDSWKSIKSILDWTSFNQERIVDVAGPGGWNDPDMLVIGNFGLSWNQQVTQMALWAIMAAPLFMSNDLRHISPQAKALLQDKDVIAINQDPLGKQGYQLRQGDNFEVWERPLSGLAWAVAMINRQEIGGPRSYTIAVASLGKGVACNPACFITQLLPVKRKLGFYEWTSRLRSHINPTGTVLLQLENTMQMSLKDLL
Guanine nucleotide-binding protein G(i) subunit alpha-1 (Homo sapiens), sequence (P63096 whole entry, looked up): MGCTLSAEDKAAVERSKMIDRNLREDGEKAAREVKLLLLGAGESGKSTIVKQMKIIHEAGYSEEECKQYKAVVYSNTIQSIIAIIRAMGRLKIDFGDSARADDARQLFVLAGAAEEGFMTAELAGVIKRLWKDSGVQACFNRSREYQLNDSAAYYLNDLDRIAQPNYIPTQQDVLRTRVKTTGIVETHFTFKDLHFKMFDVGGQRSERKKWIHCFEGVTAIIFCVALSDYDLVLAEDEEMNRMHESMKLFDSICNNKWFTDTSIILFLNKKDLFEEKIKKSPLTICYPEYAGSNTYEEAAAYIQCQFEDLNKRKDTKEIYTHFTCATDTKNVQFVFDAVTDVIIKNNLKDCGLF

With `CC(=O)N1CC[N+](C)(C)CC1`, the Potency in test [1] and in test [2] was > 46 µM (inactive) each time. Besides, the compound was called inactive in test [3]. Also, the Potency result in test [4], in test [6], in test [7] and in test [8] was “inactive” in each case. Also, the activity change, negative = inhibition in test [5] is 2.08% (inactive). Besides, the max response was -4.3% in [5] (setting [21]) and -0.222% in test [5] (setting [22]).

For `COC(=O)/C=C\C(=O)N[C@@H]1CC[C@@]2(O)[C@H]3Cc4ccc(O)c5c4[C@@]2(CCN3CC2CC2)[C@@H]1O5`, the Potency in [1] and in [2] was > 46 µM (inactive) each time. Also, the Potency entry in [4], in [9], in test [6], in test [7] and in [8] was “inactive” in each case. In addition, the activity change, negative = inhibition in test [5] is -0.127% (inactive). The max response in test [5] (setting [21]) is -6.87%; in test [5] (setting [22]) it was -10.5%.

On to `Cc1nc(N)sc1CCN`, for which, in [2], the Potency is > 46 µM (inactive). For the same compound, the compound was called inactive in test [3]. In addition, the Potency entry in test [4], in test [9], in [6], in test [7] and in test [8] was “inactive” throughout. Besides, in [5], the activity change, negative = inhibition is 3.05% (inactive). Also, the max response in [5] (setting [21]) is -8.41%; in test [5] (setting [22]), -2.18%.

As to `CCOC(=O)c1ncn2c1[C@H]1CCCN1C(=O)c1cc(OC)ccc1-2`, the compound was classed as inactive in [10], in test [13], in [3], in [14], in [17] and in [18]. In addition, the compound was classed as inactive in test [19]. Moreover, the Potency result in [11], in test [4], in test [15], in [16], in [9] and in test [6] was “inactive” throughout. Besides, the Potency entry in [7] and in test [8] was “inactive” each time. In addition, in test [12] (at 38 µM (top of the series)), the activity change, negative = inhibition is 7.15% (inactive). The Potency in test [1] and in test [2] was > 46 µM (inactive) each time.

Regarding `CCCn1c(C)c(C(=O)c2cccc3ccccc23)c2ccccc21`, the Potency in [11] was 2 µM (active); in test [1], > 46 µM (inactive); in test [2], > 46 µM (inactive). For the same compound, the Potency entry in test [6], in test [7] and in test [8] was “inactive” throughout.

Turning to `CN1Cc2ccccc2[C@@H]2c3cccc4[nH]cc(c34)C[C@H]21`, the Potency in [1] is > 46 µM (inactive); in test [2], > 46 µM (inactive); in test [6], 26.6 µM (active). Also, the Potency result in test [7] and in [8] was “inactive” in each case.

As to `O=C1C2CCN(CC2)C1(CO)CO`, the activity change, negative = inhibition in [10] was 3.23% [at 7.69 µM] (inactive); in test [12] (at 7.69 µM (top of the series)) it was -7.28% (inactive). For the same compound, the Potency entry in test [11], in test [4], in test [6], in test [7] and in test [8] was “inactive” in each case. The activity, negative = inhibition in [13] is 4.51% [at 7.69 µM] (inactive). In addition, the Potency in test [2] was > 46 µM (inactive) and > 9.22 µM (inactive). In addition, the outcome in test [3] was inactive.

As for `S=C=Nc1cccc(C2(N3CCCCC3)CCCCC2)c1`, the outcome in [10], in test [13] and in [3] was inactive. Also, the Potency entry in test [11], in test [4], in [20], in [6], in test [7] and in test [8] was “inactive” throughout. The Potency in [2] is > 46 µM (inactive).

With `Cc1o[nH]c(=O)c1C[C@@H](N)C(=O)O`, the Potency result in test [11], in test [4], in test [6], in [7] and in test [8] was “inactive” throughout. In addition, the Potency in [1] and in [2] was > 46 µM (inactive) throughout. In addition, the result in test [3] was inactive. Further, the activity change, negative = inhibition in test [5] was -2.31% (inactive). The max response in test [5] (setting [21]) is -0.22%; in test [5] (setting [22]), 0.175%.
